Data taken from PubChem BioAssay (Tox21).
Where “and” joins values, the source holds several entries; their conditions need not be identical. Equal entries are not always repeated. Records with an inconclusive call do not appear. Where a call stands in place of a potency, no number is given. Some compounds were tested as several samples or in several runs, with calls that do not always agree. Calls of active or inactive are those of the source. Unless noted, calls follow the shape of the dose curve; as a rule, active = well fitted curve in the direction sought with a large enough effect in the repeat runs; inconclusive = weak or mixed curves; inactive = no such curve, though single readings can be large; an effect the other way counts as inactive or inconclusive.

How the values were obtained:
[1] = qHTS assay for small molecule agonists of the p53 signaling pathway (AID 651631; calls by dose curve; also: nearly all actives have a fitted effect of over 15% in size; also: potency is read from the fitted curve at half-maximal effect)
Procedure, shortened: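 Agonist mode screen using a stably integrated beta-lactamase gene under p53 response elements in HCT-116 cells. Compound exposure lasts 16 h at 37 °C; fluorescence intensity is measured following 2 h FRET substrate loading.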

[2] = qHTS assay for small molecules that induce genotoxicity in human embryonic kidney cells expressing luciferase-tagged ATAD5 (AID 651632); also: nearly all actives have a fitted effect of over 15% in size; also: potency is read from the fitted curve at half-maximal effect
Procedure, shortened: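 A rise in luciferase signal from ATAD5-tagged HEK293T cells marks genetic stress. Cells were exposed to compounds for 16 hr at 37C, 5% CO2, then luciferase was quantified after a 30 min room-temperature incubation with Amplite.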

[3] = qHTS assay for small molecule agonists of the p53 signaling pathway - cell viability (AID 651633; calls by dose curve; also: nearly all actives have a fitted effect of over 30% in size; also: potency is read from the fitted curve at half-maximal effect)
Procedure, shortened: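 p53RE-bla cells were treated with compound for 16 hours at 37 C. Cytotoxicity was then measured as CellTiter-Glo luminescence after 30 min at room temperature.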

[4] = qHTS assay for small molecules that induce genotoxicity in human embryonic kidney cells expressing luciferase-tagged ATAD5 - cell viability (AID 651634; calls by dose curve; also: nearly all actives have a fitted effect of over 25% in size; also: potency is read from the fitted curve at half-maximal effect)
Procedure, shortened: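 Cytotoxicity counter-readout: after 15.5 hr compound treatment at 37C, live-cell protease activity in ATAD5-luciferase HEK293T cells measured by CellTiter-Fluor fluorescence, 30 min development at 37C.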

[5] = qHTS assay for small molecule disruptors of the mitochondrial membrane potential - cell viability (AID 720634; calls by dose curve; also: nearly all actives have a fitted effect of over 20% in size; also: potency is read from the fitted curve at half-maximal effect)
Procedure, shortened: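 Cytotoxicity was quantified from ATP content by CellTiter-Glo luminescence in the same wells as the MMP dye read-out. HepG2 (2,000 cells/well) were plated overnight and exposed to compounds for 1 hr at 37 C.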

[6] = qHTS assay for small molecule disruptors of the mitochondrial membrane potential (AID 720635); also: potency is read from the fitted curve at half-maximal effect
Procedure, shortened: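 HepG2 cells exposed to compound 1 hr at 37C, then Mito-MPS dye 30 min. Ratio read of aggregate (540/590 nm) versus monomer (490/535 nm) fluorescence.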

[7] = qHTS assay to test for compound auto fluorescence at 590 nm (red) in HepG2 cells (AID 720674)
Procedure, shortened: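 HepG2 cells, 2,000 per well in MEM with 10% FBS, attached overnight at 37 C, then got 23 nL compound or DMSO. After 1 hr at 37 C, 5% CO2, red fluorescence was read at 540/590 nm against Rose Bengal sodium as reference.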

[8] = qHTS assay to test for compound auto fluorescence at 535 nm (green) in HepG2 cells (AID 720675)
[9] = qHTS assay to test for compound auto fluorescence at 460 nm (blue) in HEK293 cells (AID 720678)
Procedure, shortened: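 Auto fluorescence in the blue band was quantified as triamterene equivalency. HEK293 cells were seeded at 2,000/well, dosed after a 4-5 hr attachment, and kept overnight at 37C before the 405/460 nm reading.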

[10] = qHTS assay to test for compound auto fluorescence at 590 nm (red) in HEK293 cells (AID 720679)
Procedure, shortened: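 Autofluorescence equivalency to Rose Bengal sodium, 540/590nm, in HEK293 cells exposed overnight to 23 nL compound per well.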

[11] = qHTS assay to test for compound auto fluorescence at 535 nm (green) in HEK293 cells (AID 720680)
[12] = qHTS assay to test for compound auto fluorescence at 460 nm (blue) in HEK293 cell free culture (AID 720681)
Procedure, shortened: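 Compounds were added to cell-free DMEM with 10% FBS and fluorescence read directly. The blue channel used 405 nm excitation and 460 nm emission, with triamterene as the reference fluorophore.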

[13] = qHTS assay to test for compound auto fluorescence at 535 nm (green) in HEK293 cell free culture (AID 720682)
Procedure, shortened: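 No cells present: wells hold DMEM supplemented with 10% FBS, into which compound or vehicle is pinned. Green emission is then recorded (485 nm excitation, 535 nm emission) and scaled to fluorescein.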

[14] = qHTS assay to test for compound auto fluorescence at 590 nm (red) in HEK293 cell free culture (AID 720683)
Procedure, shortened: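 Cell-free wells of DMEM with 10% FBS received compound, and intrinsic fluorescence was read at excitation/emission 540/590 nm. Values expressed as equivalence to Rose Bengal sodium.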

[15] = qHTS assay to test for compound auto fluorescence at 590 nm (red) in HepG2 cell free culture (AID 720684)
Procedure, shortened: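 Auto fluorescence equivalency versus Rose Bengal sodium, red channel Ex/Em 540/590 nm; compounds in cell-free MEM/10% FBS; DMSO vehicle control.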

[16] = qHTS assay to test for compound auto fluorescence at 460 nm (blue) in HepG2 cell free culture (AID 720685)
Procedure, shortened: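 Cell-free plates of MEM plus 10% FBS received 23 nL compound or DMSO vehicle; blue-channel (405/460 nm) intensity scored against triamterene as reference fluorophore.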

[17] = qHTS assay to test for compound auto fluorescence at 535 nm (green) in HepG2 cell free culture (AID 720686)
[18] = qHTS assay to test for compound auto fluorescence at 460 nm (blue) in HepG2 cells (AID 720687)
Procedure, shortened: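 HepG2 cells in MEM with 10% FBS, attached overnight at 37 C, were exposed to compound or DMSO for 1 hr at 37 C, 5% CO2. Blue fluorescence was read at 405/460 nm, with triamterene as reference fluorophore.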

[19] = target: Glucocorticoid receptor (Homo sapiens) (UniProt P04150); assay: qHTS assay to identify small molecule agonists of the glucocorticoid receptor (GR) signaling pathway (AID 720691; active = well fitted activation curve with a large enough effect in the signal ratio in the repeat runs, not every such curve was filed as active; the % refers to the signal ratio)
Sequence of Glucocorticoid receptor (Homo sapiens) (P04150 whole entry, looked up): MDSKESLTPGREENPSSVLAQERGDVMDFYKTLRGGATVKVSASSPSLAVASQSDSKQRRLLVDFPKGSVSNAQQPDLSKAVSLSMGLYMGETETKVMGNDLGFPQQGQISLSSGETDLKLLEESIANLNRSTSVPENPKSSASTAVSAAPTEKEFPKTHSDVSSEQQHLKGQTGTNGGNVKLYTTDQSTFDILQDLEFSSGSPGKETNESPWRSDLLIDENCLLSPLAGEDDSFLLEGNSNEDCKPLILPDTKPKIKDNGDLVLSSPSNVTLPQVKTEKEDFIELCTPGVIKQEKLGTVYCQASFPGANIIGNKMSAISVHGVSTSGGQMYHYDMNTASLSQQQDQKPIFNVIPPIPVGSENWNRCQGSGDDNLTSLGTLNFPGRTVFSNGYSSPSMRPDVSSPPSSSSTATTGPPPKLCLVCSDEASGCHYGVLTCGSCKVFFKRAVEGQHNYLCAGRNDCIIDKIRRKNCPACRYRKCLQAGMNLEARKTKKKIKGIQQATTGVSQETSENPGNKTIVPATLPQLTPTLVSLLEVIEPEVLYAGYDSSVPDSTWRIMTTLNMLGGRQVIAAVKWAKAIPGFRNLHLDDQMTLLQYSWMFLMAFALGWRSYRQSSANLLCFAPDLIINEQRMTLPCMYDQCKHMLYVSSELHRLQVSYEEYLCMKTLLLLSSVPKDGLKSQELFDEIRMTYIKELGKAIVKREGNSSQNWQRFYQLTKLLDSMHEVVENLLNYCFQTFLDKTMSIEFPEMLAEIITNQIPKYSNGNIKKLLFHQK
Procedure, shortened: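 Agonist-mode qHTS in HeLa cells stably expressing a glucocorticoid-response-element beta-lactamase reporter. Fluorescence intensity read with FRET substrate (2 h, room temperature) after 18 h compound treatment at 37 C.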

[20] = target: Glucocorticoid receptor (Homo sapiens) (UniProt P04150); assay: qHTS assay to identify small molecule antagonists of the glucocorticoid receptor (GR) signaling pathway (AID 720692; active = well fitted inhibition curve with a large enough effect in the signal ratio in the repeat runs, not every such curve was filed as active; the % refers to the signal ratio)
Procedure, shortened: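 Inhibition of dexamethasone-driven (5 nM final) beta-lactamase expression was measured in GRE-reporter HeLa cells over 18 h at 37C. Fluorescence was read after 2 h with the B/G FRET substrate at room temperature.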

| Compound | Potency [1] | Potency [2] | Potency [3] | Potency [4] | Potency [5] | Potency [6] | outcome [7] | outcome [8] | Potency [9] | outcome [10] | outcome [11] | Potency [12] | outcome [13] | outcome [14] | outcome [15] | Potency [16] | outcome [17] | Potency [18] | outcome [19] | Potency [20] |
| --- | --- | --- | --- | --- | --- | --- | --- | --- | --- | --- | --- | --- | --- | --- | --- | --- | --- | --- | --- | --- |
| Cn1c(-c2ccccc2)cc(-c2ccccc2)[n+]1C | inactive | inactive | inactive | inactive | inactive | inactive | inactive | inactive | inactive | inactive | inactive | inactive | inactive | inactive | inactive | inactive | inactive | inactive | inactive | – |
| CN(C)P(=O)(N(C)C)N(C)C | inactive | inactive | inactive | inactive | inactive | inactive | – | inactive | inactive | inactive | inactive | inactive | inactive | inactive | inactive | inactive | inactive | inactive | – | – |
| O=[N+]([O-])c1ccc(Cl)c([N+](=O)[O-])c1 | 55.3 µM (active) and 12.2 µM (active) | 24.7 µM (active) | 22 µM (active) and 54.5 µM (active) | 55.3 µM (active) and 68.6 µM (active) | 22 µM (active) and 21.7 µM (active) | 8.77 µM (active) and 8.63 µM (active) | – | inactive | inactive | inactive | inactive | inactive | inactive | inactive | inactive | inactive | inactive | inactive | – | – |
| CN(C)c1ccccc1 | inactive | inactive | inactive | inactive | inactive | inactive | inactive | inactive | inactive | inactive | inactive | inactive | inactive | inactive | inactive | inactive | inactive | inactive | inactive | inactive |
| O=P(OCCCl)(OCCCl)OCCCl | inactive | inactive | inactive | inactive | inactive | inactive | inactive | – | inactive | inactive | inactive | inactive | inactive | inactive | inactive | inactive | inactive | inactive | inactive | inactive |
| N#CC(c1ccccc1)c1ccccc1 | inactive | inactive | inactive | inactive | inactive | 7.69 µM (active) | – | inactive | inactive | inactive | inactive | inactive | inactive | inactive | inactive | inactive | inactive | inactive | inactive | inactive |
| Oc1ccc(Cl)cc1Cl | inactive | inactive | inactive | inactive | inactive | 30.4 µM (active) and 27.3 µM (active) | inactive | inactive | – | inactive | inactive | inactive | inactive | inactive | inactive | inactive | inactive | inactive | inactive | inactive |
| CCCCCCCCCCCCCl | inactive | inactive | inactive | inactive | inactive | inactive | inactive | inactive | inactive | inactive | inactive | inactive | inactive | inactive | inactive | inactive | inactive | inactive | inactive | inactive |
| Cc1ccc(N=CN(C)C=Nc2ccc(C)cc2C)c(C)c1 | inactive | inactive | inactive and 54.7 µM (active) | inactive | inactive | inactive | inactive | – | inactive | inactive | inactive | inactive | inactive | inactive | inactive | inactive | inactive | inactive | inactive | inactive |
| CNC(=S)S | inactive | inactive | inactive | inactive | inactive | inactive | inactive | inactive | inactive | inactive | inactive | inactive | inactive | inactive | inactive | inactive | inactive | inactive | inactive | inactive |
| c1ccc2c(c1)Nc1ccccc1S2 | inactive | inactive | inactive | inactive | 29.8 µM (active) | 7.5 µM (active) and 4.33 µM (active) | inactive | inactive | – | inactive | inactive | inactive | inactive | inactive | inactive | inactive | inactive | inactive | – | – |
| N#CCCCCC#N | inactive | inactive | inactive | inactive | inactive | inactive | inactive | inactive | inactive | inactive | inactive | inactive | inactive | inactive | inactive | inactive | inactive | inactive | inactive | inactive |
| O=NN1CCOCC1 | inactive | inactive | inactive | inactive | inactive | inactive | inactive | inactive | inactive | inactive | inactive | inactive | inactive | inactive | inactive | inactive | inactive | inactive | inactive | inactive |
